Results filed as inconclusive are left out. The source made the active and inactive calls. Unless noted, calls come from the whole dose curve; as a rule, active = well fitted curve in the direction sought with a large enough effect in the repeat runs; inconclusive = weak or mixed curves; inactive = flat fitted curve, though single readings scatter.
Tests used:
[1] = qHTS assay to test for compound auto fluorescence at 535 nm (green) in HEK293 cells (AID 720680)
[2] = qHTS assay to test for compound auto fluorescence at 460 nm (blue) in HEK293 cell free culture (AID 720681)
Outline: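 Test compounds were pinned into cell-free culture medium (DMEM with 10% FBS) and fluorescence was read directly at Ex/Em 405/460 nm. Signals were expressed as fluorescence equivalents of triamterene, with DMSO vehicle as control.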

[3] = qHTS assay to test for compound auto fluorescence at 535 nm (green) in HEK293 cell free culture (AID 720682)
Outline: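 Using fluorescein as calibrant, autofluorescence was quantified at 485/535 nm in cell-free DMEM containing 10% FBS after pintool addition of compound or vehicle.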

[4] = qHTS assay to test for compound auto fluorescence at 590 nm (red) in HEK293 cell free culture (AID 720683)
Outline: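 Tox21 10K library compounds were pinned into cell-free DMEM with 10% FBS and fluorescence was read at excitation 540 nm. Activity is expressed as Rose Bengal sodium equivalency.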

[5] = qHTS assay to test for compound auto fluorescence at 590 nm (red) in HepG2 cell free culture (AID 720684)
Outline: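 Measured in medium alone (MEM containing 10% FBS) following pintool addition of compound; emission at 590 nm with 540 nm excitation, referenced to Rose Bengal sodium.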

[6] = qHTS assay to test for compound auto fluorescence at 460 nm (blue) in HepG2 cell free culture (AID 720685)
Outline: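 Compound (23 nL) or DMSO pinned into cell-free MEM with 10% FBS; blue fluorescence read at 405/460 nm excitation/emission, expressed as auto-fluorescence equivalency to triamterene.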

[7] = qHTS assay to test for compound auto fluorescence at 535 nm (green) in HepG2 cell free culture (AID 720686)
[8] = qHTS assay to test for compound auto fluorescence at 460 nm (blue) in HepG2 cells (AID 720687)
Outline: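 Cells (2,000/well in MEM with 10% FBS) attached overnight at 37 C, then were exposed to compound or DMSO for 1 hr at 37 C, 5% CO2. Fluorescence read at Ex/Em 405/460 nm, expressed as triamterene-equivalent signal.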

[9] = biological target: Glucocorticoid receptor (Homo sapiens) (UniProt P04150); experiment: qHTS assay to identify small molecule agonists of the glucocorticoid receptor (GR) signaling pathway (AID 720691; active = well fitted activation curve with a large enough effect in the signal ratio in the repeat runs, not every such curve was filed as active; the % refers to the signal ratio)
Outline: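 GR-bla HeLa cells carrying a GRE-driven beta-lactamase reporter, exposed to compounds for 18 h at 37 C. Reporter activation read as fluorescence after 2 h with LiveBLAzer B/G FRET substrate at room temperature.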

[10] = biological target: Glucocorticoid receptor (Homo sapiens) (UniProt P04150); experiment: qHTS assay to identify small molecule antagonists of the glucocorticoid receptor (GR) signaling pathway (AID 720692; active = well fitted inhibition curve with a large enough effect in the signal ratio in the repeat runs, not every such curve was filed as active; the % refers to the signal ratio)
Outline: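 GR-bla HeLa cells carrying a GRE-driven beta-lactamase reporter received compound after 4 h plating, then dexamethasone (5 nM final). After 18 h at 37C, the FRET substrate was loaded for 2 h at room temperature and fluorescence read.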
% is set by controls: 0 for no effect and ±100 for the full control effect.

Chain of Glucocorticoid receptor (Homo sapiens) (P04150 whole entry, looked up): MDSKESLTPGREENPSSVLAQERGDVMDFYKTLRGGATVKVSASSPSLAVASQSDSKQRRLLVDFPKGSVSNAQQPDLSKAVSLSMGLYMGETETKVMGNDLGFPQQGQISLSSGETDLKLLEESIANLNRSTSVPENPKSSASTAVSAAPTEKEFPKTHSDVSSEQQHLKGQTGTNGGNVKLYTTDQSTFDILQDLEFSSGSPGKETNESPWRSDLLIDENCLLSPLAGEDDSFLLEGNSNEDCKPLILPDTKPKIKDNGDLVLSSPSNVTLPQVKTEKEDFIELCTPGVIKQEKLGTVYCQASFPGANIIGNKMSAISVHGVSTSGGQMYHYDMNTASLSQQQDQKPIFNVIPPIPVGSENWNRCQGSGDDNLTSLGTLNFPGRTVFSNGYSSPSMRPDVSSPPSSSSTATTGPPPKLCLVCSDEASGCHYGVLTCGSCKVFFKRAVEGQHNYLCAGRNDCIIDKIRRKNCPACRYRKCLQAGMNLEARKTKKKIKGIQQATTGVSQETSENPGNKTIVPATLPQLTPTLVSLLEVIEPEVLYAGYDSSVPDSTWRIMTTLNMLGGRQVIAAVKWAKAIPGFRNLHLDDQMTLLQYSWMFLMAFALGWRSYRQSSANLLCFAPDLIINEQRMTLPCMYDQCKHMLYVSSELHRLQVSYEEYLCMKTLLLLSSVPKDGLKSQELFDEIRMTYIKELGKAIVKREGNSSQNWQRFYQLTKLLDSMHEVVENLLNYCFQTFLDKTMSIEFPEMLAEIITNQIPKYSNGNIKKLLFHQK

Cc1nnc(C(=O)NC(C)(C)c2nc(C(=O)NCc3ccc(F)cc3)c(O)c(=O)n2C)o1
inactive: outcome [1] | outcome [2] | outcome [3] | outcome [4] | outcome [5] | outcome [6] | outcome [7] | outcome [8] | Potency [9] | outcome [10]

CC1(C)S[C@@H]2[C@H](NC(=O)Cc3ccccc3)C(=O)N2[C@H]1C(=O)O (tested in a mixture with another compound)
inactive: outcome [1] | outcome [2] | outcome [3] | outcome [4] | outcome [5] | outcome [6] | outcome [7] | outcome [8] | Potency [9]

CC/C=C\CCCCCCCCCCOC(C)=O
inactive: outcome [1] | outcome [2] | outcome [3] | outcome [4] | outcome [5] | outcome [6] | outcome [7] | outcome [8] | Potency [9]

CC(C)(C)C(=O)CC(=O)C(C)(C)C
inactive: outcome [1] | outcome [2] | outcome [3] | outcome [4] | outcome [5] | outcome [6] | outcome [7] | outcome [8] | Potency [9]

C=CC(=O)OCCOCCOCC
inactive: outcome [1] | outcome [2] | outcome [3] | outcome [4] | outcome [5] | outcome [6] | outcome [7] | outcome [8] | Potency [9]

O=CN1CCCCC1
inactive: outcome [1] | outcome [2] | outcome [3] | outcome [4] | outcome [5] | outcome [6] | outcome [7] | outcome [8]

CCO[Si](CC(C)C)(OCC)OCC
inactive: outcome [1] | outcome [2] | outcome [3] | outcome [4] | outcome [5] | outcome [6] | outcome [7] | outcome [8] | Potency [9]

CCCC(=O)CC
inactive: outcome [1] | outcome [2] | outcome [3] | outcome [4] | outcome [5] | outcome [6] | outcome [7] | outcome [8]

CCCCCCCCCCCCCCBr
inactive: outcome [1] | outcome [2] | outcome [3] | outcome [4] | outcome [5] | outcome [6] | outcome [7] | outcome [8] | Potency [9]

O=C1Nc2ccccc2C1=O
inactive: outcome [1] | outcome [2] | outcome [3] | outcome [4] | outcome [5] | outcome [6] | outcome [7] | outcome [8] | Potency [9]

NS(=O)(=O)c1cc2c(cc1C(F)(F)F)NCNS2(=O)=O
inactive: fluorescence, % of fluorescein [1] -0.0035% [at 18.6 µM] | fluorescence, % of fluorescent control [2] 0.05% [at 18.6 µM] | activity change [3] 0.0709% [at 18.6 µM] | fluorescence, % of fluorescent control [4] 0.0039% [at 18.6 µM] | fluorescence, % of Rose Bengal [5] -0.188% [at 18.6 µM] | fluorescence, % of fluorescent control [6] -0.157% [at 18.6 µM] | fluorescence, % of fluorescein control [7] 0.01% [at 18.6 µM] | fluorescence, % of fluorescent control [8] -0.066% [at 18.6 µM] | Potency [9]

COC(C)(C)CC(C)=O
inactive: outcome [1] | outcome [2] | outcome [3] | outcome [4] | outcome [5] | outcome [6] | outcome [7] | outcome [8] | Potency [9]

CCC(C)c1nccnc1OC (stereo not drawn)
inactive: outcome [1] | outcome [2] | outcome [3] | outcome [4] | outcome [5] | outcome [6] | outcome [7] | outcome [8] | Potency [9] | outcome [10]

C=CCN1CCc2nc(N)sc2CC1
inactive: outcome [1] | outcome [2] | outcome [3] | outcome [4] | outcome [5] | outcome [6] | outcome [7] | outcome [8] | Potency [9]

Cc1ccc(Br)cc1
inactive: outcome [1] | outcome [2] | outcome [3] | outcome [4] | outcome [5] | outcome [6] | outcome [7] | outcome [8] | Potency [9]

Cc1ccc(S(=O)(=O)NC(=O)NN2CC3CCCC3C2)cc1 (stereo not drawn)
inactive: fluorescence, % of fluorescein [1] -0.0141% [at 18.6 µM] | fluorescence, % of fluorescent control [2] 0.0029% [at 18.6 µM] | activity change [3] -0.0097% [at 18.6 µM] | fluorescence, % of fluorescent control [4] 0.167% [at 18.6 µM] | fluorescence, % of Rose Bengal [5] 0.0439% [at 18.6 µM] | fluorescence, % of fluorescent control [6] -0.0187% [at 18.6 µM] | fluorescence, % of fluorescein control [7] -0.0072% [at 18.6 µM] | fluorescence, % of fluorescent control [8] -0.0447% [at 18.6 µM]

CC[N+](C)(CC)CC
inactive: outcome [1] | outcome [2] | outcome [3] | outcome [4] | outcome [5] | outcome [6] | outcome [7] | outcome [8]

CCCCCCCCCCCCCC(=O)OCC
inactive: outcome [1] | outcome [2] | outcome [3] | outcome [4] | outcome [5] | outcome [6] | outcome [7] | outcome [8] | Potency [9]

CCN(CC)CC
inactive: outcome [1] | outcome [2] | outcome [3] | outcome [4] | outcome [5] | outcome [6] | outcome [7] | outcome [8] | Potency [9]

CN(C)CCCN(C)C
inactive: fluorescence, % of fluorescein [1] -0.137% [at 3.72 µM] | fluorescence, % of fluorescent control [2] -0.55% [at 3.72 µM] | activity change [3] -0.2% [at 3.72 µM] | fluorescence, % of fluorescent control [4] -0.816% [at 3.72 µM] | fluorescence, % of Rose Bengal [5] -0.0354% [at 3.72 µM] | fluorescence, % of fluorescent control [6] -0.358% [at 3.72 µM] | fluorescence, % of fluorescein control [7] -0.197% [at 3.72 µM] | fluorescence, % of fluorescent control [8] -0.76% [at 3.72 µM] | activation [9] -0.0659% [at 6.9 µM] | activity change, negative = inhibition [10] 10.4% [at 7.04 µM]

CCOCCOCCOC(C)=O
inactive: outcome [1] | outcome [2] | outcome [3] | outcome [4] | outcome [5] | outcome [6] | outcome [7] | outcome [8] | Potency [9]

Source: PubChem BioAssay (Tox21)
